Results from the supplement of paper PMC11732987, “Enantioselective OTUD7B fragment discovery through chemoproteomics screening and high-throughput optimisation” (Communications Chemistry, 2025).
A number with no mark means an inactive call.

Key:
Test in all cases: log2 ratio of Biotin-Ahx-Ub-VS probe labelling (fragment/DMSO); higher = less target engagement (more negative = stronger competition), active = hit call of the paper (q ≤ 0.05, log2 ratio ≤ -1)
Conditions in all cases: compound concentration: 200 uM; treatment time: 3 h
OTUD6B = biological target: T1, OTUD6B (UniProt Q8N6M0)
T1 sequence (whole entry): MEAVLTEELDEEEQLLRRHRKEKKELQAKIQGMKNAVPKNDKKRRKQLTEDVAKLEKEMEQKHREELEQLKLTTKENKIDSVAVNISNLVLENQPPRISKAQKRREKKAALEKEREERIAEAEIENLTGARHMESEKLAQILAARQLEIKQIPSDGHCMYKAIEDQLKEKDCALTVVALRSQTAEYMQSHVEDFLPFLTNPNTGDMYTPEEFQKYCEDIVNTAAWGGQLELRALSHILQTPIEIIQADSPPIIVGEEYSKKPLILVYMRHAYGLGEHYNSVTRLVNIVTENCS
Procedure, shortened: (§1)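 Lysate from HEK293T cells, 495 µg per sample in Tris/CHAPS/IGEPAL buffer with protease inhibitors, was treated for 3 h in triplicate with fragment at 200 µM or vehicle. Biotin-Ahx-Ub-VS was next added at 0.5 µM final for 1 h. The labelled DUBs were enriched with NeutrAvidin, digested with LysC and trypsin, and run by diaPASEF LC-MS/MS, with values given as average log2 fragment/vehicle ratios by unpaired t-test on global-median-normalised Spectronaut quantities of proteins with ≥2 unique peptides.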

OTUD7B = biological target: T2, OTUD7B (UniProt Q6GQQ9)
T2 sequence (whole entry): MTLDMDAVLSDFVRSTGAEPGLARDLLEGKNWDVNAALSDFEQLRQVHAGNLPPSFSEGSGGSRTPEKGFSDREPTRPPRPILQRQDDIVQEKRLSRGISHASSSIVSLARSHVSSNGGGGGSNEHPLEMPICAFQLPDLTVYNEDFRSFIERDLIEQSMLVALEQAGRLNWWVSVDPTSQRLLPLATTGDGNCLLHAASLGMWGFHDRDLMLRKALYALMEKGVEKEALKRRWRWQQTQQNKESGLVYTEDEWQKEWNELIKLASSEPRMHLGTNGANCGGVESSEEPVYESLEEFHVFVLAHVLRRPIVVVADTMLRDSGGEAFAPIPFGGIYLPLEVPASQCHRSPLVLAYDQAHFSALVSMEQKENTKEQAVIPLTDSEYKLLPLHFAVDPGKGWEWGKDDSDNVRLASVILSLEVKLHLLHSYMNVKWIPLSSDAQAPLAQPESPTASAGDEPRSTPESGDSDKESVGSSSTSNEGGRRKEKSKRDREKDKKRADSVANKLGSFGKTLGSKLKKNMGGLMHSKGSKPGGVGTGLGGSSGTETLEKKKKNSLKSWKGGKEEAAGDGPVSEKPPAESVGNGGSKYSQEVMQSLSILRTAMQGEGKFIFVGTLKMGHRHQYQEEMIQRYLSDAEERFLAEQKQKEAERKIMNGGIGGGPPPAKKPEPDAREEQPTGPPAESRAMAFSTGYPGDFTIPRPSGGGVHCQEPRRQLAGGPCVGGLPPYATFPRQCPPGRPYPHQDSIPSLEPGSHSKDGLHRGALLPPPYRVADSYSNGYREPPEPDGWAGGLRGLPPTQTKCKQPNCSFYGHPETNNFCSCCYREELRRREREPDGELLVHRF
Procedure, shortened: as §1

PRPF8 = PRPF8 (UniProt Q6P2Q9)
Procedure, shortened: as §1

PSMD7 = biological target: T3, PSMD7 (UniProt P51665)
T3 sequence (whole entry): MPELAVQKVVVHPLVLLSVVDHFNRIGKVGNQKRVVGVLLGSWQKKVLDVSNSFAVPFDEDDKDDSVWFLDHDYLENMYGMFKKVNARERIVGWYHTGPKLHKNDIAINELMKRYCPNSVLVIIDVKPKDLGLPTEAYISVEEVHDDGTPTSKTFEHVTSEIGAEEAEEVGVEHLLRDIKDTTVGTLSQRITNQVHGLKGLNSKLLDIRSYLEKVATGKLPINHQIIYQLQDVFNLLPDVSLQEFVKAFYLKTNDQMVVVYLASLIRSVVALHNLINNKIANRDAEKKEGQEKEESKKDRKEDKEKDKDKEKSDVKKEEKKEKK
Procedure, shortened: as §1

UCHL1 = UCHL1 (UniProt P09936)
Sequence of UCHL1 (P09936 whole entry, looked up): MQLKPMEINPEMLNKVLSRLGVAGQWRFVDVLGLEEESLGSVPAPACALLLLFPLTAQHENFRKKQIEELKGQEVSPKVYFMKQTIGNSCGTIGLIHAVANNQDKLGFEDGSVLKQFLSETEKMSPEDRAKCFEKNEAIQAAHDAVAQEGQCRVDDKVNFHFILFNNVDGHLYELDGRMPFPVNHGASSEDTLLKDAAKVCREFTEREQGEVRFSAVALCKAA
Procedure, shortened: as §1

UCHL3 = biological target: T4, UCHL3 (UniProt P15374)
T4 sequence (whole entry): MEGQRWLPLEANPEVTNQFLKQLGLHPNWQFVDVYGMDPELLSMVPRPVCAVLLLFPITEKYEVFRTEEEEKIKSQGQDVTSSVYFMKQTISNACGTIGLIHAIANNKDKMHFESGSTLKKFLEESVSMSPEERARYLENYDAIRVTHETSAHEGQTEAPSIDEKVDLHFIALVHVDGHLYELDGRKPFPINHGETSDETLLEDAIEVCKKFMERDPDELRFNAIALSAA
Procedure, shortened: as §1

UCHL5 = biological target: T5, UCHL5 (UniProt Q9Y5K5)
T5 sequence (whole entry): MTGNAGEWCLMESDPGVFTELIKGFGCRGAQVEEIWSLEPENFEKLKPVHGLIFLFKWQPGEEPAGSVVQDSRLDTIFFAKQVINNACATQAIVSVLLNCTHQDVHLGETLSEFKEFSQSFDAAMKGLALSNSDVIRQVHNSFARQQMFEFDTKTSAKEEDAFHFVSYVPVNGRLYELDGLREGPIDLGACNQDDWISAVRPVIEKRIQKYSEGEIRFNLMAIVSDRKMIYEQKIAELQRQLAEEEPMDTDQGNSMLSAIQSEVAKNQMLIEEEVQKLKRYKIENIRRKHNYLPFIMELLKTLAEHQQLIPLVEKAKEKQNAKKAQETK
Procedure, shortened: as §1

USP10 = USP10 (UniProt Q14694)
Sequence of USP10 (Q14694 whole entry): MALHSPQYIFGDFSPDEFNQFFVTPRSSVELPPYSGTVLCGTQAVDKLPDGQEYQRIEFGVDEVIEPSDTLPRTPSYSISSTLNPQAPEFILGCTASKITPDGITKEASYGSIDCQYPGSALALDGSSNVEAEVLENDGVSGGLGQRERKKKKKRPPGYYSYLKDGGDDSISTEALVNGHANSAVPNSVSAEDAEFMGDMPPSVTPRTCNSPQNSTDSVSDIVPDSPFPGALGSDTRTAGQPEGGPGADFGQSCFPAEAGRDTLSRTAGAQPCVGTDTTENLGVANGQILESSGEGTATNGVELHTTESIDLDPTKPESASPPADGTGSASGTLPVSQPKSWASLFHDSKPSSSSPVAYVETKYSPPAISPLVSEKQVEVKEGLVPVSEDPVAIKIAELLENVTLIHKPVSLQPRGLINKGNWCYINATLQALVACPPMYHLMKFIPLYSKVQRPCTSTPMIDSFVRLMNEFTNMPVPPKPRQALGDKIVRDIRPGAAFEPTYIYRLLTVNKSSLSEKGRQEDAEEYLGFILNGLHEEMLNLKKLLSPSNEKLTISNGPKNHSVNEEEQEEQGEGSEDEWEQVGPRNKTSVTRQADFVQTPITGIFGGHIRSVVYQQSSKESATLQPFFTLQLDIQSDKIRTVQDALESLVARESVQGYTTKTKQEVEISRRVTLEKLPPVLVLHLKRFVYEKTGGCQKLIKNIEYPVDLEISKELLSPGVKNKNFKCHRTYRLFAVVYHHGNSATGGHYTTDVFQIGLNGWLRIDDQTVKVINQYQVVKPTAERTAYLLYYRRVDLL
Procedure, shortened: as §1

USP15 = biological target: T6, USP15 (UniProt Q9Y4E8)
T6 sequence (whole entry): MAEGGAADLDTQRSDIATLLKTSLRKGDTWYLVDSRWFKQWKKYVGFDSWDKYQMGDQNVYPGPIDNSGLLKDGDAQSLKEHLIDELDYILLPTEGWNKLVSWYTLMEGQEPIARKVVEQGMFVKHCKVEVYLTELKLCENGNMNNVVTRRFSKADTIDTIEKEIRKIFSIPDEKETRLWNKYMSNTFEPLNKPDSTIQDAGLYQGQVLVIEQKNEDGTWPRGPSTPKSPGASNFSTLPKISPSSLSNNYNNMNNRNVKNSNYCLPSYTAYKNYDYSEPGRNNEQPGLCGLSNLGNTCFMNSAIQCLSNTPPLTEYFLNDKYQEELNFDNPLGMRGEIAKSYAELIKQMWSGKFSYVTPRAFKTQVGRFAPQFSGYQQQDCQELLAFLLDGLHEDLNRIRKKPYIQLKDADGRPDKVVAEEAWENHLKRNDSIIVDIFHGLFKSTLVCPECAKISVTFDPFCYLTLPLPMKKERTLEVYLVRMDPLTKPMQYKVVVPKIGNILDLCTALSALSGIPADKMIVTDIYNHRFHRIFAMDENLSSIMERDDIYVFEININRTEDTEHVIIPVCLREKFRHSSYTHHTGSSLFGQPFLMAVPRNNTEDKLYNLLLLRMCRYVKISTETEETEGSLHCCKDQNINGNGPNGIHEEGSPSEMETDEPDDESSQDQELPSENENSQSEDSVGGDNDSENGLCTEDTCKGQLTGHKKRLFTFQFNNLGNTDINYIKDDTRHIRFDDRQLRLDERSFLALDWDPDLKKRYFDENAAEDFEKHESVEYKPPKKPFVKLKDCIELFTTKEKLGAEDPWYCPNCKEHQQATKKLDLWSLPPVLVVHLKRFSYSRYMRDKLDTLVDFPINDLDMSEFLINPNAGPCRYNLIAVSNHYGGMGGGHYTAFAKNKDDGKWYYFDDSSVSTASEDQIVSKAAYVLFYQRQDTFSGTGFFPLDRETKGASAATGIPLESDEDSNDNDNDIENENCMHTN
Procedure, shortened: as §1

USP16 = USP16 (UniProt Q9Y5T5)
Sequence of USP16 (Q9Y5T5 whole entry, looked up): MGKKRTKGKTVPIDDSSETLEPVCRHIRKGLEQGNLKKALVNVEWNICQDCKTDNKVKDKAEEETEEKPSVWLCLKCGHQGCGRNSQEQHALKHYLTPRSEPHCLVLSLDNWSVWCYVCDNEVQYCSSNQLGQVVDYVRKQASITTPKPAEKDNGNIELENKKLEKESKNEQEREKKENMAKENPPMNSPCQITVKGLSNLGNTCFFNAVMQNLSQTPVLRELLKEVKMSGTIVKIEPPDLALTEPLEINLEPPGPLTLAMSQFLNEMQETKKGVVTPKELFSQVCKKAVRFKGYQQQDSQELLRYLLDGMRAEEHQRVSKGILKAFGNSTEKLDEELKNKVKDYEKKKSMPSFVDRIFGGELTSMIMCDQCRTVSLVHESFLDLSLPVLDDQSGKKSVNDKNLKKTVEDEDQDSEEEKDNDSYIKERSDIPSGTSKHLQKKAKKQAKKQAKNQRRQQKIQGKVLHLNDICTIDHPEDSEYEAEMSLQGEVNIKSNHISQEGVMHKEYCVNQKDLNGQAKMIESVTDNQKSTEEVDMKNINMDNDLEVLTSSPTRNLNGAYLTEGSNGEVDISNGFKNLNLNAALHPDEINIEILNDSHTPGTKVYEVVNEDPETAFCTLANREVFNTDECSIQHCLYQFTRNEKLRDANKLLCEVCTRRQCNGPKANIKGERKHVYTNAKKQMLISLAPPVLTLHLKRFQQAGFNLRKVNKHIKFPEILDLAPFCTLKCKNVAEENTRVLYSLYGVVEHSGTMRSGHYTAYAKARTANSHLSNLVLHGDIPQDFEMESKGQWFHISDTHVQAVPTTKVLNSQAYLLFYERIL
Procedure, shortened: as §1

Q: `O=C(CCl)NCc1cccc(N2CCCC2=O)c1` was tested. Which “log2 ratio of Biotin-Ahx-Ub-VS probe labelling” value (“log2 ratio” for short) (OTUD6B) did it give?
A: The value was 0.058.

Q: What about the “log2 ratio” value (OTUD7B) of the same compound?
A: The value was -0.585.

Q: And the “log2 ratio” value (PRPF8)?
A: Its value is -0.0281.

Q: What about the “log2 ratio” value (PSMD7) of the same compound?
A: The value was -0.0566.

Q: What about the “log2 ratio” value (UCHL1) of the same compound?
A: Its value is -0.979.

Q: And the “log2 ratio” value (UCHL3)?
A: The value was 0.302.

Q: What about the “log2 ratio” value (UCHL5) of the same compound?
A: The value was -0.112.

Q: And the “log2 ratio” value (USP10)?
A: Its value is 0.0755.

Q: What about the “log2 ratio” value (USP15) of the same compound?
A: The value was 0.049.

Q: What about the “log2 ratio” value (USP16) of the same compound?
A: Its value is -1 (active).
